Reference: ChEMBL document CHEMBL4513216, “Probing the Open Global Health Chemical Diversity Library for Multistage-Active Starting Points for Next-Generation Antimalarials” (ACS Infect Dis, 2020)
The whole screen tested about 69,000 compounds, of which about 8,600 (12%) showed an effect of 50% or more. For the sample, strong results were picked, then their nearest neighbours and some compounds at random.

System: Plasmodium berghei
Experiment: Screen against P. berghei liver stage (PbLuc), transformed with Luciferase, at 10uM
Type: functional, HepG2
Conditions: tested at 10 uM

SMILES | INHIBITION [%]
O=C(Cc1cccs1)NC1CCN(c2cccc(F)c2)CC1 | 4.71
O=C(CCc1nccs1)N1CCN(c2ncccn2)CC1 | 26.1
O=C(NCCn1nc2ccccn2c1=O)c1sccc1-c1ccccc1 | -20.53
CC(C1CCN(Cc2cnn(C)c2C2CC2)CC1)N1CCN(C)CC1 (stereo not drawn) | 29
Fc1cnc(N2CCCn3cnc(COc4cccnc4)c3C2)nc1 | 4.68
Cc1cc(CN(CCO)c2ccccc2)on1 | 45.5
CC(C)(O)CN1CCN(C(=O)c2sccc2C#N)CC1 | 54.4
Cc1c(C(=O)N2CCCC(C(=O)c3nccn3C)C2)c[nH]c(=O)c1C#N (stereo not drawn) | 25.1
COCC(NC(=O)c1ccco1)c1cccc(C(F)(F)F)c1 (stereo not drawn) | -31.6
Cc1nc(CN2CCN(C(C)c3nc(C(C)C)no3)CC2)oc1C (stereo not drawn) | 6.7
CC(NC(=O)c1cccc[n+]1[O-])c1ccc2c(c1)CCC(=O)N2 (stereo not drawn) | 62.6
CN1C(=O)CC(c2cnn(C)c2)C12CCN(C(=O)c1ccco1)CC2 (stereo not drawn) | 10.1
CC(=O)NCCC1CCCCN1C(=O)c1cccc(CCC(C)(C)O)c1 (stereo not drawn) | 19.7
Cc1cnc(CN(Cc2ccc(C#N)cc2F)C2CCN(C)C2)o1 (stereo not drawn) | -40.7
CC(C)n1cc(CN2CCCN(C(=O)c3ccc[nH]3)CC2)cn1 | 52.1
Cn1ccnc1CN1CCC2(CC1)CCN(c1cncnc1)C2=O | 8.93
Cc1ccc(OCCN(C)Cc2ccc(S(=O)(=O)N(C)C)o2)cc1 | 47.7
CN1CC2(CCCN(c3nc(N)nc4c3CCCC4)C2)OC1=O (stereo not drawn) | 45.6
Cc1cnn(C2CN(CC(=O)NCCc3c[nH]c4ccccc34)C2)c1 | 10
CC(=O)N1CCCN(C(=O)NCc2ccc(Cl)s2)CC1 | 25.6
Cc1nc(N)nc(C)c1Cc1nc(C2CC2)n[nH]1 | 32.3
c1cc2c(cc1CN1C[C@@H]3COC[C@@H](N4CCCC4)[C@@H]3C1)OCO2 | 39.4
CCOc1ccccc1CNS(=O)(=O)c1ccc2c(c1)CCCC(=O)N2 | 19.4
Cc1ccc2nc(-c3cnc(N)nc3)c(C)c(C(=O)N(C)C)c2c1 | 50.5
Cc1cccc(CN2CCc3[nH]nc(C(=O)N4CCOCC4)c3C2)n1 | 65.9

SMILES | INHIBITION [%]
NC(=O)Nc1cccc(C(=O)N(Cc2ccncc2)C2CC2)c1 | 71.1
COCCN1CCCn2c(nc(CNS(C)(=O)=O)cc2=O)C1 | 25.8
CCCN1CCC(c2nc3ccc(NCc4ccccc4)cn3n2)CC1 | 61.1
O=C1CC(c2cccnc2)c2c(c(C(=O)O)cn2-c2ccccc2F)N1 (stereo not drawn) | 19.4
CC(=O)N(C)C1CCN(C(=O)NCCc2cc(F)ccc2F)CC1 | -6.67
Cc1cnn(CC(C)NCc2cc(=O)n3cc(C)ccc3n2)c1 (stereo not drawn) | -16.1
Cn1nccc1-c1ncc2c(c1C(=O)O)CCN(Cc1ccncc1)C2 | 20.1
Cc1cc(C)n(CC2CCCN2C(=O)c2cccnc2N(C)C)n1 (stereo not drawn) | 21
CCC(C)NC(=O)c1cccc(CNC(=O)CC(F)(F)F)c1 (stereo not drawn) | -76.9
COCCC(=O)N1CCCCC1c1ccc(F)cc1 (stereo not drawn) | 48
CCCN1CCN(C(=O)c2ccn(COc3ccc(F)cc3)n2)CC1 | 2.69
COc1cccc(CNCCc2cccc(C(N)=O)c2)c1 | -0.758
Cc1cc(C(F)(F)F)nn1CC(C)C(=O)Nc1cccnc1 (stereo not drawn) | 15.1
COc1cccc(CCC(=O)N2CCN(CC(C)(C)O)CC2)c1 | 4.3
N#Cc1ccccc1N1CCN(C(=O)NCC(=O)N2CCCC2)CC1 | -9.1
Cc1ccsc1C1CCCCCN1Cc1cn(C)nc1C (stereo not drawn) | 49
Cc1nc(CNC(=O)Nc2cc(F)ccc2N2CCN(C)CC2)no1 | 52.7
COc1nn(C)c2c1CCCN(C(=O)c1cscn1)C2 | 51.2
COCCN1CCC2(CCC(=O)N2Cc2csc(C)n2)CC1 | -45.8
COCCC(=O)Nc1nccn1Cc1ccc(Br)cc1 | 23.9
N#Cc1ccc(CNC(=O)C2=NN(c3ccccc3)C(=O)CN2)cc1 | -72.2
Cc1ccc(CNCc2cccc3cccnc23)c(OC2CCOC2)c1 (stereo not drawn) | -62.1
Cc1nnc(NC(=O)CN2CCc3c(nc(C(C)C)n3C)C2)s1 | 17.3
CC(CCc1ccccc1)NC(=O)CNCCCN1CCOCC1 (stereo not drawn) | 32.7
Cc1noc(C)c1CN1C[C@@H]2COC[C@H](C(=O)N3CCOCC3)[C@@H]2C1 | 13.6

SMILES | INHIBITION [%]
CCn1ccnc1CN(C)c1cc(C2CCCNC2)nc(C)n1 (stereo not drawn) | 4.41
CNC(=O)CN1CCC2(CCCN(CC3CCOC3)C2)CC1 (stereo not drawn) | 8.6
Cc1nc2c(N(CCC(N)=O)CCc3ccccc3)ncnc2o1 | 19.2
Cc1cc(C(=O)N2CC[C@@]3(O)CCN(C(=O)N4CCCC4)C[C@H]3C2)no1 | 1.74
Cc1ccc(-c2cc(C3=NC(=CN4CCN(C)CC4)NO3)[nH]n2)cc1 | 41.8
O=C1NCC2(CCCN(Cc3ccc(Cl)s3)C2)Oc2ccccc21 (stereo not drawn) | 43.7
O=C(Cn1c(=O)n(Cc2ccco2)c2ncccc21)Nc1ccccn1 | 45.5
COc1ccccc1OCCCN(C)c1cc(C)nc(N)n1 | 61.2
Cc1cnn(C2CN(Cc3nc(-c4ccsc4)no3)C2)c1 | 15.5
Cc1c(C)n(CC(O)CN2CCN(CCO)CC2)c2c(Cl)cccc12 (stereo not drawn) | 28.6
CC(C(=O)NC(N)=O)N1CCN(c2ccc(C#N)cc2F)CC1 (stereo not drawn) | -45
Cc1cc(Cl)ccc1C(=O)N1C[C@H](C2CC2)[C@@H](N)C1 | 32.2
CCCc1nc(NCCc2ccccc2)c2c(n1)c(C)nn2CC | 43.7
CC(C)(CN1CCCC1)CN1CCC(Cn2cc(CCO)nn2)CC1 | -6.03
Cc1noc(C)c1CN1CCOC(CNc2cccnn2)C1 (stereo not drawn) | -7.35
Cc1ccnc(C2CCN(CCCOc3ccccc3F)C2)n1 (stereo not drawn) | 13.5
Cn1c2c(c(=O)c3ccccc31)CCC(C)(C)O2 | -27.3
CCCN1CCCC2(CCN(c3nc(C)nc4ccsc34)C2)C1=O (stereo not drawn) | 76.5
O=C(Nc1ccc(OC(F)F)cc1)N1CCC(c2nnc[nH]2)CC1 | 63.3
CN(C)CCN1CC(C(=O)NCc2cn3cccnc3n2)CC1=O (stereo not drawn) | 23.9
Cc1nccn1CCN(C)C(=O)C1CCN(C(=O)C2CCC2)CC1 | 16.9
O=S1(=O)COCCN1Cc1ccc(F)c(C(F)(F)F)c1 | 19.4
O=S(=O)(C1CC1)N1CCC2(CCN(Cc3nccs3)CC2)CC1 | -12.1
